We go through 17 compounds from PubChem BioAssay (NCATS).

Each structure is given as a SMILES string. Several values for one entry are separate records, joined by “and”; a condition that tells them apart may be missing. Equal entries are not always repeated. Inconclusive results are not listed. Activity calls are given as the source filed them. Unless noted, the call rests on the fitted dose curve; in most records, active means well fitted curve in the direction sought with a large enough effect; inconclusive means small, poorly fitted or top-dose-only effect, or another doubt; inactive means no such curve, though single readings can be large; an effect the other way counts as inactive or inconclusive.

The target of test [1] is Alpha-galactosidase A (Homo sapiens) (UniProt P06280). The test is described as follows: Counterscreen for Glucocerebrosidase Inhibitors: qHTS Assay for Human alpha-Galactosidase at pH 4.5 (AID 992). Further: 0% is about no effect. The method in brief: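 Human enzyme (2 nM) with 80 uM 4-methylumbelliferyl alpha-D-galactopyranoside in 50 mM citric acid, 0.005% Tween-20, pH 4.5, 20 min at room temperature. Compounds 0.7 nM–77 uM; fluorescence Ex 365/Em 440 after pH 10 stop; AC50 from Hill fits.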
On the technique in general: Counterscreens check selectivity or assay interference.

Test [2] deals with Alpha-galactosidase (Coffea arabica) (UniProt Q42656). Description: Counterscreen for Glucocerebrosidase Inhibitors: qHTS Assay for Coffee Bean alpha-Galactosidase at pH 5.9 (AID 998).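 Further: plate controls were uninhibited enzyme for no effect and no-enzyme basal signal for full effect.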 The method in brief:
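Compounds were titrated from 0.7 nM to 77 uM against green coffee bean alpha-galactosidase (2 nM) using 80 uM fluorogenic 4-methylumbelliferyl substrate. After 20 min at room temperature, reactions were stopped at pH 10 and read by fluorescence.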

The nature of test [3]: qHTS Assay for Lipid Storage Modulators (AID 1519; calls by dose curve; further: potency means the concentration at half of the fitted maximal effect; on activity change, negative = inhibition: on the % scale 0 is the no-effect control and ±100 the full control effect). Particulars: Drosophila S3 cells, BODIPY lipid droplet/cell ratio, laser cytometry, cells loaded with oleic acid. The method in brief: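 Cells seeded at 5,000 per well were treated with compounds over a concentration series and loaded with oleic acid (400 uM, as added). Lipid droplet fluorescence (488 nm excitation, 500-530 nm channel) was read by laser-scanning cytometry and normalized to 20 uM Triacsin C.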

The nature of test [4]: Validation of Assay for Modulators of Lamin A Splicing (AID 1459; active means well fitted curve in the direction sought with a large enough effect in the signal ratio; the % refers to the signal ratio;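 further: cells exposed to compound for two days before reading; 0% is about no effect; ratio rise marks activators and ratio drop marks inhibitors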). The gist of the method: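 Readout: ratio of GFP (500-530 nm) to RFP (575-640 nm) total object intensity by 488 nm laser-scanning cytometry after 48 hrs. Cells were HeLa S3 clones carrying lamin A-EGFP minigene plus DsRed2 viability reporter; vehicle 0.5% DMSO final.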
The nature of test [5]: Cell Viability - LYMP2-025 (AID 976).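 Further: plate controls were DMSO only for no effect and tetraoctylammonium bromide control for full effect.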 The method in brief: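 Human lymphoblastoid LYMP2-025 cells, 2500/well, exposed 24 h at 37 C in complete medium in 1536-well qHTS. Viability as cellular ATP by CellTiter-Glo luminescence; AC50 from Hill fits of concentration-response data.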
The nature of test [6]: Cell Viability - LYMP2-002 (AID 977).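 Further: compound exposure lasted 24 h at 37 °C; plate controls were DMSO only for no effect and 92 µM tetraoctylammonium bromide for full effect.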 The gist of the method:
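Cytotoxicity is scored as concentration-dependent loss of cellular ATP in a human lymphoblastoid line after 24 hr compound treatment at 37 C. AC50 is obtained by modelling concentration-response data with the Hill equation.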

Test [7] in a line: Cell Viability - LYMP2-006 (AID 978). Further: on the % scale 0 is the no-effect control and ±100 the full control effect; nearly all actives have a fitted effect of over 60% in size. The method in brief:
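qHTS, 1536-well; 2500 cells/well, 5 hr 37 C; cpd 24 hr 37 C; CellTiter-Glo 30 min RT; luminescence. Tetraoctylammonium bromide pos. ctrl. AC50 via Hill eqn.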

The nature of test [8]: Cell Viability - LYMP2-007 (AID 979).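 Further: cells exposed to compound for 24 h before reading; 0% = DMSO only and the negative end = 92 µM tetraoctylammonium bromide; nearly all actives have a fitted effect of over 60% in size.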 The gist of the method: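 Human lymphoblastoid LYMP2-007 cells (2500/well) preincubated 5 h at 37 C, then treated 24 h at 37 C in complete medium. Viability by CellTiter-Glo ATP luminescence after 30 min at room temperature; AC50 from Hill fits.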
Test [9] in a line: Cell Viability - LYMP2-008 (AID 980). Further: on the % scale 0 is the no-effect control and ±100 the full control effect; nearly all actives have a fitted effect of over 60% in size. The gist of the method:
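LYMP2-008 lymphoblastoid cells (2500/well) plated 5 h, then treated 24 h at 37 C in complete medium. Viability read as intracellular ATP by CellTiter-Glo luminescence after 30 min at room temperature; AC50 from Hill fits.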

The nature of test [10]: Cell Viability - LYMP2-010 (AID 981). Further: on the % scale 0 is the no-effect control and ±100 the full control effect; nearly all actives have a fitted effect of over 55% in size. The gist of the method:
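Human lymphoblastoid LYMP2-010 cells (2500/well) treated 24 h at 37 C in complete medium; viability read as intracellular ATP by CellTiter-Glo luminescence. AC50 from Hill fits of concentration-response data; tetraoctylammonium bromide positive control.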

The nature of test [11]: Cell Viability - LYMP2-012 (AID 982).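 Further: cellular ATP by luciferase luminescence where a drop means cytotoxicity; cells exposed to compound for one day before reading; 0% = DMSO only and full loss = 92 µM tetraoctylammonium bromide; nearly all actives have a fitted effect of over 55% in size.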
The nature of test [12]: Cell Viability - LYMP2-014 (AID 983).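 Further: plate controls were DMSO only for no effect and 92 µM tetraoctylammonium bromide for full effect; nearly all actives have a fitted effect of over 50% in size.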 The method in brief:
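LYMP2-014 human lymphoblastoid cells, 2500/well, treated 24 h at 37 C in complete medium; viability by CellTiter-Glo ATP luminescence after 30 min at room temperature. AC50 from Hill fits of qHTS concentration-response; tetraoctylammonium bromide positive control.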

Test [13] can be described thus: Cell Viability - LYMP2-016 (AID 984). Further: on the % scale 0 is the no-effect control and ±100 the full control effect; nearly all actives have a fitted effect of over 55% in size. The method in brief:
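qHTS, 1536-well: 2500 LYMP2-016 cells/well, 5 hr 37 C, compound added, 24 hr 37 C, CellTiter-Glo 30 min RT, luminescence. Tetraoctylammonium bromide positive control. AC50 via Hill fit.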

The nature of test [14]: Cell Viability - LYMP2-018 (AID 985).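 Further: compound exposure lasted 24 hr at 37 °C; plate controls were DMSO only for no effect and tetraoctylammonium bromide at 92 µM for full effect; nearly all actives have a fitted effect of over 50% in size.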 The gist of the method: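 Human lymphoblastoid LYMP2-018 cells, 2500/well, settled 5 hr at 37 C then exposed to compound 24 hr at 37 C; intracellular ATP measured by CellTiter-Glo luminescence. AC50 from Hill-equation concentration-response fits.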
Test [15] in a line: Cell Viability - LYMP2-020 (AID 986).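 Further: plate controls were DMSO only for no effect and tetraoctylammonium bromide at 92 µM for full effect; nearly all actives have a fitted effect of over 55% in size.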 The gist of the method:
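Human lymphoblastoid LYMP2-020 cells (2500/well) preincubated 5 h at 37 C, then treated 24 h at 37 C. Viability measured as intracellular ATP by CellTiter-Glo luminescence after 30 min at room temperature; AC50 from Hill fits.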

Test [16] is described as follows: Cell Viability - LYMP2-022 (AID 987). The gist of the method: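 LYMP2-022 lymphoblastoid cells (2500/well, complete medium) were treated with compounds for 24 hours at 37 C; intracellular ATP was then read by CellTiter-Glo luminescence after 30 min at room temperature. AC50 values were derived from Hill-equation fits.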
Test [17] is described as follows: Cell Viability - LYMP2-024 (AID 988).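 Further: plate controls were DMSO only for no effect and 92 µM tetraoctylammonium bromide for full effect; nearly all actives have a fitted effect of over 60% in size.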 The gist of the method: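 Human lymphoblastoid LYMP2-024 cells (2500/well) rested 5 hr, then treated with compound for 24 hr at 37 C in complete medium. Viability was measured as intracellular ATP by CellTiter-Glo luminescence. AC50 values came from Hill-equation fits.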
The nature of test [18]: Cell Viability - LYMP2-026 (AID 989). Further: on the % scale 0 is the no-effect control and ±100 the full control effect; nearly all actives have a fitted effect of over 50% in size. The method in brief: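 Human lymphoblastoid LYMP2-026 cells, 2500/well, exposed to compound 24 h at 37 C in complete medium. Viability as intracellular ATP by CellTiter-Glo luminescence; AC50 from Hill fits of qHTS concentration-response.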
The nature of test [19]: Cell Viability - LYMP1-002 - Assay at 24 hr (AID 993). Further: on the % scale 0 is the no-effect control and ±100 the full control effect. The gist of the method:
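Human lymphoblastoid LYMP1-002 cells (2500/well) treated 24 h at 37 °C; viability as intracellular ATP by CellTiter-Glo luminescence. Tetraoctylammonium bromide as positive control; AC50 from Hill-equation fits of qHTS concentration-response.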

Test [20] is described as follows: Cell Viability - LYMP1-002 - Assay at 40 hr (AID 994). The gist of the method:
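LYMP1-002 human lymphoblastoid cells (2500/well, complete medium) were treated with compounds for 40 hr at 37 C. Intracellular ATP was measured by CellTiter-Glo luminescence, and AC50 values came from Hill-equation fits of concentration-response data; tetraoctylammonium bromide was the positive control.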

Where [21] appears, read: measured here: cell count channel max response.
The mark [22] stands for this setting: measured here: lipid channel max response.

Chain of Alpha-galactosidase (Coffea arabica) (Q42656 whole entry, looked up): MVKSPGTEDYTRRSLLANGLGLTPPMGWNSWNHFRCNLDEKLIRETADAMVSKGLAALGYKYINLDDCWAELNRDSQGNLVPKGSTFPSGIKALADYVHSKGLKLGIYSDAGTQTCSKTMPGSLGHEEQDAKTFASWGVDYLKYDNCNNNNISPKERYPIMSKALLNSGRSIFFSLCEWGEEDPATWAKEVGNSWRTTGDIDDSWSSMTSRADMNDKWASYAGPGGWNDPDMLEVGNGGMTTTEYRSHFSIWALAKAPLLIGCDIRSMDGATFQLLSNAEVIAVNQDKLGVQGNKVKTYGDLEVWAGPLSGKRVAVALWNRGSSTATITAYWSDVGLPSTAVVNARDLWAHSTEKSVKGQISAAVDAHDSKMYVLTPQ
Chain of Alpha-galactosidase A (Homo sapiens) (P06280 whole entry, looked up): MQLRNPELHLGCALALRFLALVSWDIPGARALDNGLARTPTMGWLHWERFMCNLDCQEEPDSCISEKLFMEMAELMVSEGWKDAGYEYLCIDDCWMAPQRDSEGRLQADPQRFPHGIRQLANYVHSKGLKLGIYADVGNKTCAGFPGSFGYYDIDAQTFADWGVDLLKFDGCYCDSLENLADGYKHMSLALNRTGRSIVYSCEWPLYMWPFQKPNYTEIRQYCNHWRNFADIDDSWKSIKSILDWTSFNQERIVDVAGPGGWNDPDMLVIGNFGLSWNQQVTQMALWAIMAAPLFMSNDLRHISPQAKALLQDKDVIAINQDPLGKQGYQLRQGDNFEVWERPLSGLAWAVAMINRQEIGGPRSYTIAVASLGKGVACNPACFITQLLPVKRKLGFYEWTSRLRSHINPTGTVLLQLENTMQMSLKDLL

Turning to `CCCCc1ccc(C(=O)O)nc1`, the call in test [1] and in test [2] was inactive. Also, the activity change, negative = inhibition is -2.75% (inactive) in [3] (at 25.7 µM (top of the series)) and 1.57% (inactive) in [3] (at 57.5 µM (top of the series)). Moreover, the max response in [3] (setting [21]) was 0.85% and 4.91%; in test [3] (setting [22]), -1.53% and 6.42%.

As to `COC(=O)[C@@H](N)CCCN=C(N)N[N+](=O)[O-]`, the activity change, negative = inhibition in [3] (at 57.5 µM (top of the series)) was -4.08% (inactive). In addition, the max response is -4.51% in [3] (setting [21]) and -8.77% in test [3] (setting [22]).

`NCCc1c[nH]c2ccccc12`: the compound was called inactive in test [1], in [2] and in test [4]. Besides, the activity change, negative = inhibition in [3] (at 57.5 µM (top of the series)) is 5.62% (inactive). Also, the max response in test [3] (setting [21]) amounted to 8.58%; in test [3] (setting [22]), 17.6%.

`CN[C@@H](C)[C@H](O)c1ccccc1`: in test [3] (at 57.5 µM (top of the series)), the activity change, negative = inhibition is -15% (inactive). The max response was -49.5% in [3] (setting [21]) and -56.7% in test [3] (setting [22]).

Take `Cc1cc(O)ccc1Cl`: the Potency entry in [5], in [6], in [7], in [8], in test [9] and in [10] was “inactive” in each case. Further, the Potency result in test [11], in test [12], in test [13], in test [14], in test [15] and in [16] was “inactive” throughout. The Potency entry in [17], in test [18], in test [19] and in test [20] was “inactive” each time. The activity change, negative = inhibition in [3] (at 57.5 µM (top of the series)) is 8.09% (inactive). In addition, the max response is -7.09% in test [3] (setting [21]) and 5.53% in [3] (setting [22]).

For `NC(=O)CN1CC(O)CC1=O` (stereo unspecified), the activity change, negative = inhibition in test [3] (at 57.5 µM (top of the series)) was 3.41% (inactive). For the same compound, the values for the max response in test [3] (setting [21]) and in test [3] (setting [22]) were 18.3% and 20.4%, respectively.

For the compound `O=C(O)[C@@H]1CCN1`, the activity change, negative = inhibition in [3] (at 57.5 µM (top of the series)) is 1.64% (inactive). For the same compound, the max response is -13.5% in [3] (setting [21]) and -13.6% in test [3] (setting [22]).

Consider `CCCCCCCCCCCCCCCC[N+](C)(C)C`, for which, in test [3], the Potency is 11.2 µM (active). For the same compound, the max response in test [3] (setting [21]) was -15.3%; in test [3] (setting [22]), -89.4%.

As to `COc1ccc(C(c2ccc(OC)cc2)C(Cl)(Cl)Cl)cc1`, the Potency result in test [5], in test [6], in test [7], in test [8], in test [9] and in [10] was “inactive” in each case. The Potency result in test [11], in [12], in [13], in test [14], in test [15] and in test [16] was “inactive” in each case. Moreover, the Potency result in test [17], in test [18], in test [19] and in [20] was “inactive” each time. Further, the activity change, negative = inhibition in test [3] (at 57.5 µM (top of the series)) was 6.03% (inactive). The max response in [3] (setting [21]) was 12.8%; in test [3] (setting [22]), 30.2%.

With `NC(CCP(=O)(O)O)C(=O)O` (stereo unspecified), the activity change, negative = inhibition in test [3] (at 57.5 µM (top of the series)) is 2.25% (inactive). In addition, the max response in test [3] (setting [21]) is 14.5%; in test [3] (setting [22]) it was 18.2%.

Take `CCC(=O)OC1CCC2C3CCC4=CC(=O)CC[C@@]4(C)C3CC[C@]12C` (stereo partly specified): in test [3] (at 57.5 µM (top of the series)), the activity change, negative = inhibition was 11.4% (inactive). Moreover, the max response is 4.67% in test [3] (setting [21]) and 18.5% in test [3] (setting [22]).

With `Cc1nccc2c1[nH]c1ccccc12`, the outcome in test [1] and in [2] was inactive. Besides, the activity change, negative = inhibition in [3] (at 25.7 µM (top of the series)) is 0.405% (inactive); in test [3] (at 57.5 µM (top of the series)) it was 2.54% (inactive). The max response was 6.61% and 77.2% in test [3] (setting [21]); 6.19% and 80.2% in test [3] (setting [22]).

Turning to `NC(N)=NOCCC(N)C(=O)O` (stereo unspecified), the compound was classed as inactive in test [1] and in test [2]. Besides, the activity change, negative = inhibition in [3] (at 57.5 µM (top of the series)) was 1.36% (inactive) and 1.85% (inactive). Further, the max response in [3] (setting [21]) is 3.95% and -21.7%; in [3] (setting [22]), 4.87% and -17.2%.

Regarding `Cn1cnc(CCN)c1`, the call in test [1] and in [2] was inactive. Further, in test [3] (at 57.5 µM (top of the series)), the activity change, negative = inhibition was 1.27% (inactive). Besides, the max response in test [3] (setting [21]) stood at 34.2%; in test [3] (setting [22]), 35.2%.

In the case of `O=c1cccc2n1CC1CNC[C@H]2C1`, the activity change, negative = inhibition in test [3] (at 25.7 µM (top of the series)) was -2.83% (inactive). Moreover, the max response is -1.29% in [3] (setting [21]) and -2.58% in test [3] (setting [22]).

On to `S=C(NC1CCCCC1)N1CCC(c2cnc[nH]2)CC1`, for which the call in [1] and in [2] was inactive. Also, the activity change, negative = inhibition in test [3] (at 57.5 µM (top of the series)) was 0.457% (inactive). Moreover, the max response in [3] (setting [21]) was 8.5%; in test [3] (setting [22]), 6.88%.

Take `NCCc1c[nH]c2ccc(O)cc12`: the compound was classed as inactive in test [1] and in [2]. Also, the activity change, negative = inhibition is -0.711% (inactive) in test [3] (at 25.7 µM (top of the series)) and 0.919% (inactive) in test [3] (at 57.5 µM (top of the series)). Also, the max response in test [3] (setting [21]) was -5.09% and -12.1%; in [3] (setting [22]), -6.32% and -9.72%.
